# In all, about 360,000 compounds went through this assay and about 130 (0.036%) were called active. No stated cut-off is given here; in the data, active means potentiation above about 30%; inactive means the rest. Many of the other results were omitted from the sample, so actives are more common in it than they were.
# Target: D(1A) dopamine receptor (Homo sapiens) (UniProt P21728)
# Experiment: Potentiators of Human D1 Dopamine Receptor: qHTS; further: 0% is about no effect
# Conditions: HEK293 TREx D1 cells, calcium flux, dopamine EC20 potentiation; at 10 µM; active compounds read high
# Text: Dopamine receptors (DARs) are involved in the etiology and/or therapy of a number of neuropsychiatric and endocrine disorders. For instance, all receptor-based antiparkinsonian drugs work via stimulating the D1 DAR subtype whereas all FDA-approved antipsychotic agents are antagonists of this receptor. […] There are three different types of allosteric modulators that we are seeking, two of which will stimulate or augment receptor signaling, allosteric agonists and potentiators, while the third, allosteric antagonists, will attenuate receptor signaling. The present primary screening assay measures compound potentiation of an EC20 dopamine response by tracking calcium flux in a […], inducible Hek293 Trex D1 cell line.
# NIH Chemical Genomics Center [NCGC]
# NIH Molecular Libraries Probe Centers Network [MLPCN]
# Assay Submitter (PI): David Sibley
# Freshly passaged cells are plated in 1536 well black, clear bottom plates at a density of 4000 cells/well in 3 ul of complete media containing 1x tetracycline inducer. After an overnight incubation at 30 C in 5% CO2, cells are loaded with 2 ul of the no wash Calcium Assay Kit (ABD Bioquest) and incubated at room temperature for 30 to 90 minutes. A 10 cycle (1 second/cycle) baseline measurement is taken and then the FDSS online 1536 pintool delivers 23 nl of compound library (as well as dopamine controls) to the plate. The plate is measured for kinetically at 1 cycle/sec for 180 seconds and is considered to be the agonist portion of the assay (eg, compounds which activate a positive calcium response during this portion are flagged as potential agonists). Following the 180 second read, 1 ul of an EC20 of dopamine is delivered by an onboard pipette head. Measurements are taken kinetically for an additional 180 seconds.
# D(1A) dopamine receptor (Homo sapiens), sequence (P21728 whole entry, looked up): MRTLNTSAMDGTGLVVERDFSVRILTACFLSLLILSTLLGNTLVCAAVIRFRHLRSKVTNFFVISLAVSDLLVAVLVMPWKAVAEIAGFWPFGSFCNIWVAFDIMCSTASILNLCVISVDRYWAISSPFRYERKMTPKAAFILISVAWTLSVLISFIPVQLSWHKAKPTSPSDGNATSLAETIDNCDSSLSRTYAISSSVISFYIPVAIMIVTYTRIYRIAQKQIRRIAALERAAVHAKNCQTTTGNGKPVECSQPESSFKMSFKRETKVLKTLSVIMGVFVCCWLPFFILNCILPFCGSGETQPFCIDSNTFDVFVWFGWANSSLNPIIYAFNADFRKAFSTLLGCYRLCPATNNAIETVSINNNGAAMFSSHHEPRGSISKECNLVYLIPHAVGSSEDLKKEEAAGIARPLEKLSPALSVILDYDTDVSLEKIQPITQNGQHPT
row,Structure (SMILES),potentiation
1,O=C1C2(Cl)C3(Cl)C4(Cl)C(Cl)(Cl)C5(Cl)C3(Cl)C1(Cl)C5(Cl)C24Cl (stereo not given),54.8% (active)
2,Cc1cccc(-n2c(O)c(C=NC34CN5CN(CN(C5)C3)C4)c(=O)[nH]c2=O)c1,-1.15% (inactive)
3,COP(=O)(NS(=O)(=O)c1ccccc1)OC,-2.85% (inactive)
4,Clc1cccc(Cl)c1Cl,-1.55% (inactive)
5,CNC(=O)O/N=C(\N)Cc1csc2ccccc12,-9.15% (inactive)
